PubChem BioAssay (NCATS)
Records with an inconclusive call do not appear. Active and inactive are the calls of the source. The call rests on the fitted dose curve; in most records, active means well fitted curve in the direction sought with a large enough effect; inconclusive means small, poorly fitted or top-dose-only effect, or another doubt; inactive means no such curve, though single readings can be large; an effect the other way counts as inactive or inconclusive.

Experiments:
[1] = molecular target: ATP-dependent 6-phosphofructokinase (Trypanosoma brucei brucei) (UniProt O15648); assay: qHTS Assay to Find Inhibitors of T. brucei phosphofructokinase: hit validation (AID 492961);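 further: luminescence reports ADP formed as PFK phosphorylates fructose-6-phosphate with ATP; on the % scale 0 is the no-effect control and ±100 the full control effect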
ATP-dependent 6-phosphofructokinase (Trypanosoma brucei brucei), sequence (O15648 whole entry, looked up): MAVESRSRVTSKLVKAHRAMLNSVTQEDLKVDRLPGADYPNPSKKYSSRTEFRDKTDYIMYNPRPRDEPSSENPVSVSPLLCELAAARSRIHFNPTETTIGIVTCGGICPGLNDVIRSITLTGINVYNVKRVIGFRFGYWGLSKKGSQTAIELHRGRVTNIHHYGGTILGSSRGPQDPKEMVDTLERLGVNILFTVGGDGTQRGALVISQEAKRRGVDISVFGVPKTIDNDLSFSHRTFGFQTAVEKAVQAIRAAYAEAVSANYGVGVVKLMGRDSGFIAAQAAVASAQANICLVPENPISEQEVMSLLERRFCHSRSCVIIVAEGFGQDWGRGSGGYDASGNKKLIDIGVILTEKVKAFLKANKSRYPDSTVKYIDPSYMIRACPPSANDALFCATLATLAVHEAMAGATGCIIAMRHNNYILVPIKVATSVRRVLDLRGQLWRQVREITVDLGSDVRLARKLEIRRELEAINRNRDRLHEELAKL
Method in brief: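 Percent activity derived from corrected luminescence, normalized between 0x and 1x enzyme controls, then fitted to concentration-response curves. Conditions: 1.25 nM PFK, 0.1 mM ATP, 0.5 mM F6P, 45 min RT.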

[2] = molecular target: Luciferin 4-monooxygenase (Photinus pyralis) (UniProt P08659); assay: Biochemical firefly luciferase enzyme assay for NPC (AID 624030); further: potency means the concentration at half of the fitted maximal effect; nearly all actives have a fitted effect of over 70% in size
Luciferin 4-monooxygenase (Photinus pyralis), sequence (P08659 whole entry, looked up): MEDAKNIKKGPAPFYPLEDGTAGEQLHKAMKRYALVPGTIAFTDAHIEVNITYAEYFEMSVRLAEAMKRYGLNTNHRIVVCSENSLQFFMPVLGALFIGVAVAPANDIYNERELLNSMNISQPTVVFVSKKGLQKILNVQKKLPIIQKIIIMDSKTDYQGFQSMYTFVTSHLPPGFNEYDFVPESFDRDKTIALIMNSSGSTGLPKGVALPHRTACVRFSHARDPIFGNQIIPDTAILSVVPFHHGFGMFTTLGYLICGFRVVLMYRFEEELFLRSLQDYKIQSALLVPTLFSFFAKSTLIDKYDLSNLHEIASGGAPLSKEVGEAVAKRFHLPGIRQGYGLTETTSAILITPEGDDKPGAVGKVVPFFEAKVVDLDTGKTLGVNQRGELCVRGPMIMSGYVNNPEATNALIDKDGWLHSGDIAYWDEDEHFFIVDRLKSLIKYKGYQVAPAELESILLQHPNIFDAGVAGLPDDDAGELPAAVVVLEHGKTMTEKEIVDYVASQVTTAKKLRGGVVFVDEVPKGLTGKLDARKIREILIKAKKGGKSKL
Method in brief: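 Counter-screen for direct inhibition of the luciferase enzyme by approved-drug library compounds, run at 10 nM enzyme in 50 mM Tris acetate (final). Luminescence was read within 5 min of enzyme-buffer addition and normalized to PTC124 versus DMSO (0%).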

[3] = S16 Schwann cell viability assay (CellTiter-Glo assay) (AID 624031);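 further: native untransfected S16 rat Schwann cells; plate controls were DMSO-treated cells for no effect and cell-free wells for full effect; nearly all actives have a fitted effect of over 70% in size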
Method in brief: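 Counter-screen for cytotoxicity: parental S16 rat Schwann cells lacking the PMP22 reporters, treated 24 h with compound, viability from cellular ATP by CellTiter-Glo luminescence, normalized to DMSO (0%) and no-cell wells.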

[4] = S16 Schwann cell PMP22 intronic element firefly luciferase assay (AID 624032);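 further: plate controls were DMSO for no effect and PTC124 positive control mean for full effect; nearly all actives have a fitted effect of over 30% in size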
Method in brief: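 Rat S16 Schwann cells stably carrying a PMP22 intronic element-driven Fluc reporter were seeded overnight, then exposed to compounds for 24 h at 37 °C. Luminescence was normalized to PTC124 (positive control) and DMSO (0% activity).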

Furin (Homo sapiens) = Furin (Homo sapiens) (UniProt P09958); assay: Furin counterscreen qHTS for Zika virus inhibitors (AID 1347149); further: potency means the concentration at half of the fitted maximal effect; nearly all actives have a fitted effect of over 70% in size
Furin (Homo sapiens), sequence (P09958 whole entry, looked up): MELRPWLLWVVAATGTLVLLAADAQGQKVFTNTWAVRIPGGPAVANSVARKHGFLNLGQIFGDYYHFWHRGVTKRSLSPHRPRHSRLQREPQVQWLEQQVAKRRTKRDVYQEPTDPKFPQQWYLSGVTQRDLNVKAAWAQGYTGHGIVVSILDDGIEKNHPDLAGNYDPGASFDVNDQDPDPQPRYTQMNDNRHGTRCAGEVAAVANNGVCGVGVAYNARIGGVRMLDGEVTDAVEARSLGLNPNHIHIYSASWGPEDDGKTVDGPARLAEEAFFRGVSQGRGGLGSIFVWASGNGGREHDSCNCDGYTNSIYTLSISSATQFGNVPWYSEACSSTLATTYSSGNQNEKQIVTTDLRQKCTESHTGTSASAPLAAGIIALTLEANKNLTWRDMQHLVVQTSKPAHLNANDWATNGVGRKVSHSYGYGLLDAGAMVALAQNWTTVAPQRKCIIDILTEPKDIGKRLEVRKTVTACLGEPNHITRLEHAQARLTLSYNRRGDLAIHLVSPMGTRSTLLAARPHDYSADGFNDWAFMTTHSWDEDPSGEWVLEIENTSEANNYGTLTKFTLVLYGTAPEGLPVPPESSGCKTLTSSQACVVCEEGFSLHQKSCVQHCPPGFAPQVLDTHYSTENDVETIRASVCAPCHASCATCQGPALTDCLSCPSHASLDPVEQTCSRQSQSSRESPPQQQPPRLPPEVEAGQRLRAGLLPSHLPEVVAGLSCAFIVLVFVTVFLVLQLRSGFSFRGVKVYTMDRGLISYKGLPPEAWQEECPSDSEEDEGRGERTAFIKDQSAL
Method in brief: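 Fluorogenic cleavage of BOC-RVRR-AMC (2 microM final, Km ~15 µM) was monitored (ex 340, em 450 nm) at 37C after 15 min RT preincubation of 5 nM furin with compounds in HEPES pH 7.0 buffer with CaCl2 and Triton X-100. Percent inhibition was fitted to a 4-parameter Hill curve.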

[5] = Confirmatory screen GU Rhodamine qHTS for Zika virus inhibitors qHTS (AID 1347157); further: potency means the concentration at half of the fitted maximal effect; nearly all actives have a fitted effect of over 70% in size
Method in brief: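 Unlinked NS2B/NS3, 25 nM; Rhod110 peptide, 1.5 microM; compounds, up to 114 microM. Reaction run 15 min at RT in 10 mM Tris-HCl pH 8.0, 0.01% Tween 20; kinetic fluorescence change fitted with a 4-parameter Hill model.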

[6] = Tertiary RLuc qRT-PCR qHTS assay for Zika virus inhibitors (AID 1347169); further: top concentration of the series differs between compounds; on the % scale 0 is the no-effect control and ±100 the full control effect; nearly all actives have a fitted effect of over 55% in size
Method in brief: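 Vero cells (1,000 per well) plated overnight at 37 degrees C, treated with compound in DMSO, then infected with recombinant ZIKV-RLuc (Cambodian) at MOI 1-2 for 48-72 hrs. Live-cell Renilla luciferase substrate added; luminescence read after 1-1.5 hrs.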

[7] = qHTS profiling for inhibitors of Plasmodium falciparum proliferation (AID 504749);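 further: 0% = DMSO vehicle and full inhibition = artemisinin control; nearly all actives have a fitted effect of over 60% in size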; conditions: P. falciparum in erythrocytes, SYBR Green DNA, 72 h, at 28.7 µM (top of the series)
Method in brief: (§1)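 P. falciparum-infected erythrocytes (0.3% parasitemia, 2.5% hematocrit final) were exposed to compounds for 72 h at 37 C in 5% CO2, then lysed with SYBR Green buffer overnight at room temperature; parasite DNA fluorescence was normalized to artemisinin and DMSO controls.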

3D7 = assay: as above; conditions: P. falciparum in erythrocytes, SYBR Green DNA, 72 h; series mostly up to 28.7 µM
Method in brief: as §1

AA1029 = assay: as above; conditions: P. falciparum in erythrocytes, SYBR Green DNA, 72 h; series mostly up to 28.7 µM
Method in brief: as §1

AS120 = assay: as above; conditions: P. falciparum in erythrocytes, SYBR Green DNA, 72 h; series mostly up to 28.7 µM
Method in brief: as §1

ATS189 = assay: as above; conditions: P. falciparum in erythrocytes, SYBR Green DNA, 72 h; series mostly up to 28.7 µM
Method in brief: as §1

ATS95 = assay: as above; conditions: P. falciparum in erythrocytes, SYBR Green DNA, 72 h; series mostly up to 28.7 µM
Method in brief: as §1

C2A = assay: as above; conditions: P. falciparum in erythrocytes, SYBR Green DNA, 72 h; series mostly up to 28.7 µM
Method in brief: as §1

CP185 = assay: as above; conditions: P. falciparum in erythrocytes, SYBR Green DNA, 72 h; series mostly up to 28.7 µM
Method in brief: as §1

CP191 = assay: as above; conditions: P. falciparum in erythrocytes, SYBR Green DNA, 72 h; series mostly up to 28.7 µM
Method in brief: as §1

CP192 = assay: as above; conditions: P. falciparum in erythrocytes, SYBR Green DNA, 72 h; series mostly up to 28.7 µM
Method in brief: as §1

CP194 = assay: as above; conditions: P. falciparum in erythrocytes, SYBR Green DNA, 72 h; series mostly up to 28.7 µM
Method in brief: as §1

CP201 = assay: as above; conditions: P. falciparum in erythrocytes, SYBR Green DNA, 72 h; series mostly up to 28.7 µM
Method in brief: as §1

CP211 = assay: as above; conditions: P. falciparum in erythrocytes, SYBR Green DNA, 72 h; series mostly up to 28.7 µM
Method in brief: as §1

CP217 = assay: as above; conditions: P. falciparum in erythrocytes, SYBR Green DNA, 72 h; series mostly up to 28.7 µM
Method in brief: as §1

CP237 = assay: as above; conditions: P. falciparum in erythrocytes, SYBR Green DNA, 72 h; series mostly up to 28.7 µM
Method in brief: as §1

CP238 = assay: as above; conditions: P. falciparum in erythrocytes, SYBR Green DNA, 72 h; series mostly up to 28.7 µM
Method in brief: as §1

CP250 = assay: as above; conditions: P. falciparum in erythrocytes, SYBR Green DNA, 72 h; series mostly up to 28.7 µM
Method in brief: as §1

CP252 = assay: as above; conditions: P. falciparum in erythrocytes, SYBR Green DNA, 72 h; series mostly up to 28.7 µM
Method in brief: as §1

CP256 = assay: as above; conditions: P. falciparum in erythrocytes, SYBR Green DNA, 72 h; series mostly up to 28.7 µM
Method in brief: as §1

CP260 = assay: as above; conditions: P. falciparum in erythrocytes, SYBR Green DNA, 72 h; series mostly up to 28.7 µM
Method in brief: as §1

CP262 = assay: as above; conditions: P. falciparum in erythrocytes, SYBR Green DNA, 72 h; series mostly up to 28.7 µM
Method in brief: as §1

CP265 = assay: as above; conditions: P. falciparum in erythrocytes, SYBR Green DNA, 72 h; series mostly up to 28.7 µM
Method in brief: as §1

CC(C)(O)c1ccccc1CC[C@H](SCC1(CC(=O)O)CC1)c1cccc(/C=C/c2ccc3ccc(Cl)cc3n2)c1
active: Potency [2] 11.4 µM | Potency (Furin (Homo sapiens)) 52.7 µM | Potency [5] 11.2 µM
inactive: outcome [1] | outcome [3] | Potency [4] | Potency [6] | activity, negative = inhibition ([7]; parasite line A) -2.01% | activity, negative = inhibition ([7]; parasite line B) -18.3% | Potency (3D7) | Potency (AA1029) | Potency (AS120) | Potency (ATS189) | Potency (ATS95) | Potency (C2A) | Potency (CP185) | Potency (CP191) | Potency (CP192) | Potency (CP194) | Potency (CP201) | Potency (CP211) | Potency (CP217) | Potency (CP237) | Potency (CP238) | Potency (CP250) | Potency (CP252) | Potency (CP256) | Potency (CP260) | Potency (CP262) | Potency (CP265)
